According to PubChem BioAssay (Tox21):
“And” between values parts separate entries of the source, which are not always exact repeats. Equal entries are not always repeated. Results filed as inconclusive are left out. Entries that show only a call come without a potency. The source holds several records for some structures; these can differ, active in one and inactive in another. The source made the active and inactive calls. Unless noted, the call rests on the fitted dose curve; in most records, active means well fitted curve in the direction sought with a large enough effect in the repeat runs; inconclusive means weak or mixed curves; inactive means no such curve, though single readings can be large; an effect the other way counts as inactive or inconclusive.

Legend:
[1] = target: Aryl hydrocarbon receptor (Homo sapiens) (UniProt P35869); experiment: qHTS assay to identify small molecule that activate the aryl hydrocarbon receptor (AhR) signaling pathway (AID 743085); further: nearly all actives have a fitted effect of over 15% in size; further: potency means the concentration at half of the fitted maximal effect;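 on activation: HG2L7.5c1 human HepG2 liver cells with stably integrated DRE-driven firefly reporter; series mostly up to about 70 µM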
Procedure, shortened: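 Luminescence (ONE-Glo) from a dioxin-responsive-element luciferase reporter in HG2L7.5c1 HepG2 cells after 24 hr compound exposure at 37C; viability measured by CellTiter-Fluor fluorescence beforehand.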

[2] = qHTS assay to identify small molecule that activate the aryl hydrocarbon receptor (AhR) signaling pathway - cell viability counter screen (AID 743086); further: nearly all actives have a fitted effect of over 45% in size; further: potency means the concentration at half of the fitted maximal effect
Procedure, shortened: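 Cytotoxicity counter screen: CellTiter-Fluor signal (30 min, 37 C) in 4000 HepG2 cells/well carrying the DRE-luciferase reporter, following 24 h compound exposure at 37 C.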

[3] = target: Peroxisome proliferator-activated receptor gamma (Homo sapiens) (UniProt P37231); experiment: qHTS assay to identify small molecule agonists of the peroxisome proliferator-activated receptor gamma (PPARg) signaling pathway (AID 743094; active means well fitted activation curve with a large enough effect in the signal ratio in the repeat runs, not every such curve was filed as active; the % refers to the signal ratio; further: potency means the concentration at half of the fitted maximal effect)
Procedure, shortened: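 HEK293H PPARg-bla cells, 5 h settle at 37C/5% CO2; compound (DMSO) 17 h, 37C; B/G FRET substrate 1 h RT; fluorescence intensity read-out. qHTS format.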

[4] = qHTS assay to identify small molecule antagonists of the peroxisome proliferator-activated receptor gamma (PPARg) signaling pathway - cell viability counter screen (AID 743194); settings: Potency: co-treated with 50 nM rosiglitazone unless noted; further: nearly all actives have a fitted effect of over 55% in size; further: potency means the concentration at half of the fitted maximal effect
Procedure, shortened: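 Viability was measured as CellTiter-Glo luminescence in GeneBLAzer PPARg UAS-bla HEK293H cells. These cells had been exposed 17 h at 37 C to compounds together with rosiglitazone at 50 nM final, with the beta-lactamase readout taken in the same wells.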

[5] = qHTS assay for small molecule activators of the heat shock response signaling pathway - cell viability counter screen (AID 743209); further: nearly all actives have a fitted effect of over 50% in size; further: potency means the concentration at half of the fitted maximal effect
Procedure, shortened: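 HSE-bla HeLa; 1500 cells/well; overnight 37 C, 5% CO2; compound 5 h 37 C; LiveBLAzer B/G substrate 2.5 h RT; CellTiter-Glo 30 min RT; luminescence.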

[6] = qHTS assay for small molecule activators of the heat shock response signaling pathway (AID 743210; active means well fitted activation curve with a large enough effect in the signal ratio in the repeat runs, with a control signal flat, not every such curve was filed as active; the % refers to the signal ratio;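 further: HeLa cells with beta-lactamase reporter driven by heat shock elements; series mostly up to about 63 µM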)
Procedure, shortened: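 Fluorescence from a cleaved B/G FRET substrate (2.5 h, room temp) reports HSE-driven beta-lactamase in HeLa cells treated 5 h at 37 C with DMSO-dissolved compounds.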

[7] = qHTS assay to identify small molecule agonists of the peroxisome proliferator-activated receptor delta (PPARd) signaling pathway - cell viability counter screen (AID 743211); further: nearly all actives have a fitted effect of over 55% in size; further: potency means the concentration at half of the fitted maximal effect
Procedure, shortened: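 Viability was measured as CellTiter-Glo luminescence (30 min, room temperature) in the same wells as the beta-lactamase readout. GeneBLAzer PPARd UAS-bla HEK293H cells received compound after 5 h plating and were incubated 17 h at 37 C.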

[8] = target: Peroxisome proliferator-activated receptor gamma (Homo sapiens) (UniProt P37231); experiment: qHTS assay to identify small molecule antagonists of the peroxisome proliferator-activated receptor gamma (PPARg) signaling pathway (AID 743191; calls by dose curve; further: series mostly up to about 63 µM; nearly all actives have a fitted effect of over 30% in size)
Procedure, shortened: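 Beta-lactamase reporter under UAS control in HEK293H PPARg-bla cells; compound treatment 17 h at 37C. Read-out: fluorescence intensity after 1 h room-temperature incubation with LiveBLAzer B/G FRET substrate.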

[9] = qHTS assay for small molecule agonists of the antioxidant response element (ARE) signaling pathway - cell viability counter screen (AID 743203; calls by dose curve; further: nearly all actives have a fitted effect of over 55% in size; further: potency means the concentration at half of the fitted maximal effect)
Procedure, shortened: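 Luminescence read-out (CellTiter-Glo, 30 min at room temperature) measured cell viability in the same wells as the ARE beta-lactamase reporter. HepG2 ARE-bla cells were treated with compounds for 16 hrs at 37C/5% CO2.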

[10] = qHTS assay for small molecule agonists of the antioxidant response element (ARE) signaling pathway (AID 743202; active means well fitted activation curve with a large enough effect in the signal ratio in the repeat runs, not every such curve was filed as active; the % refers to the signal ratio)
Procedure, shortened: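 Beta-lactamase reporter activity, read as fluorescence intensity, reflects ARE/Nrf2 pathway induction in HepG2 cells after 16 h compound exposure at 37 C; substrate loading was 2 h at room temperature.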

Chain of Peroxisome proliferator-activated receptor gamma (Homo sapiens) (P37231 whole entry, looked up): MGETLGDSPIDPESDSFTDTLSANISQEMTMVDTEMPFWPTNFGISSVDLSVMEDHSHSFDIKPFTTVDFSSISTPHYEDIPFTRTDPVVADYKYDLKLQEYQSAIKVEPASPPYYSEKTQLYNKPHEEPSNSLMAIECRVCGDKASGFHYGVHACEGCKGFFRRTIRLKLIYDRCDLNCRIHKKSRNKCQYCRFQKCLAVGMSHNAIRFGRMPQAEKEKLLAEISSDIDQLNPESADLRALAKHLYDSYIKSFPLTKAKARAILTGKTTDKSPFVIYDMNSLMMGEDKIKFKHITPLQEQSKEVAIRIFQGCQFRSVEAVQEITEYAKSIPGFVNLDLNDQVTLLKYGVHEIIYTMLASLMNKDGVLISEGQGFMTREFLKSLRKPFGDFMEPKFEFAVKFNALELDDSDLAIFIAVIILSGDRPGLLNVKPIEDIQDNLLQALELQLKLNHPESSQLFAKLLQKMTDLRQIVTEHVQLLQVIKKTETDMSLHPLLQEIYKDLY
Chain of Aryl hydrocarbon receptor (Homo sapiens) (P35869 whole entry, looked up): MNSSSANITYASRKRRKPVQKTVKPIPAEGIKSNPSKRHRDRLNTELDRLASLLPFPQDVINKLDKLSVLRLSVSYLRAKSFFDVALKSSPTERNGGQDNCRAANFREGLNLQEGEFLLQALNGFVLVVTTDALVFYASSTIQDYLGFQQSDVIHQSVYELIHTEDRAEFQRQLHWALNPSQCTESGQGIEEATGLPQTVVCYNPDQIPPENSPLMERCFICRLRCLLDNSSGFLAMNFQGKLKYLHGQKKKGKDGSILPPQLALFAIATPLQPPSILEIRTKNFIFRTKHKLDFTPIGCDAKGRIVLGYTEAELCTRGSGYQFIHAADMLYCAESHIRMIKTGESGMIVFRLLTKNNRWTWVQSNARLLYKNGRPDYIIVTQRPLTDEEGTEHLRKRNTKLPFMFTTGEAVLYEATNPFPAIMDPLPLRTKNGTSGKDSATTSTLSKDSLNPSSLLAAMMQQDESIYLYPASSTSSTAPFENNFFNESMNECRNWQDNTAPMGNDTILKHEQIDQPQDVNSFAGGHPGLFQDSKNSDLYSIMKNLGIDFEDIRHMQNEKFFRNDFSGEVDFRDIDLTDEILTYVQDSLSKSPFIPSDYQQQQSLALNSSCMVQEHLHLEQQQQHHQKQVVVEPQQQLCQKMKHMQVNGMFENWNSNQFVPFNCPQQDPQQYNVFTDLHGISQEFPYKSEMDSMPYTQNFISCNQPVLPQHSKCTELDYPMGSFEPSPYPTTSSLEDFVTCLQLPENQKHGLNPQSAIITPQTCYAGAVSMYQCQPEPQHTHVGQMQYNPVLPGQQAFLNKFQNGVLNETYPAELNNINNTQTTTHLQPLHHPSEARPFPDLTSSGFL

SMILES	Potency [1]	Potency [2]	Potency [3]	Potency [4]	Potency [5]	Potency [6]	Potency [7]	Potency [8]	Potency [9]	Potency [10]
C[C@]12CC[C@H]3[C@@H](CCC4=CC(=O)CC[C@@]43C)[C@@H]1CC[C@@H]2O	inactive	inactive	inactive	inactive	inactive	inactive	inactive	–	–	–
COc1cccc(C(=O)CCN[C@@H](C)[C@H](O)c2ccccc2)c1	inactive	inactive	inactive	inactive	–	–	–	inactive	–	–
CC(C)CCCCCCCOP(=O)(Oc1ccccc1)Oc1ccccc1	inactive	inactive	inactive	inactive	inactive	inactive	27.7 µM (active)	–	inactive	–
CC(=O)c1cc(C(C)(C)C)cc2c1CCC2(C)C	inactive	inactive	inactive	inactive	–	–	–	inactive	–	–
BrCBr	inactive	inactive	inactive	inactive	inactive	inactive	inactive	–	inactive	–
CCN	inactive	inactive	inactive	inactive	inactive	–	inactive	inactive	inactive	–
ClC1=C(Cl)[C@]2(Cl)[C@@H]3[C@@H]4C[C@@H]([C@H]5O[C@@H]45)[C@@H]3[C@@]1(Cl)C2(Cl)Cl	inactive	inactive	inactive	43.6 µM (active)	48.9 µM (active)	–	49 µM (active)	–	54.5 µM (active)	–
Fc1cccc(Cl)c1CCl	inactive	inactive	inactive	inactive	inactive	inactive	inactive	inactive	inactive	–
ClC(Cl)=C(Cl)Cl	inactive	inactive	inactive	inactive	inactive	inactive	inactive	–	inactive	inactive
Clc1ccc(C(c2ccc(Cl)cc2)C(Cl)(Cl)Cl)cc1	inactive	inactive	inactive	–	55.3 µM (active) and 54.9 µM (active) and inactive	inactive	49.3 µM (active) and 38.9 µM (active)	inactive	48.9 µM (active) and inactive	–
Clc1ccc(CSC(Cn2ccnc2)c2ccc(Cl)cc2Cl)cc1 (configuration not stated)	inactive	inactive	inactive	29.8 µM (active)	29.8 µM (active)	–	33.5 µM (active)	–	29.8 µM (active)	–
CC(C)(C)OO	inactive	inactive	inactive	inactive	inactive	–	inactive	inactive	inactive	–
CC(C)CCCCCOC(=O)c1ccccc1C(=O)OCCCCCC(C)C	inactive	inactive	inactive	inactive	inactive	inactive	inactive	inactive	inactive	–
CCCCCCCCCCCCCN1CC(C)OC(C)C1 (configuration not stated)	inactive	inactive	inactive	inactive	inactive	inactive	–	–	inactive	–
CC(C)N1C(=O)N(c2ccccc2)CSC1=NC(C)(C)C	inactive	inactive	–	–	–	–	–	–	–	–
CC(=O)O[C@H]1CC[C@@]2(C)C(=CC[C@@H]3[C@@H]2CC[C@]2(C)C(=O)CC[C@@H]32)C1	inactive	inactive	inactive	inactive	–	–	–	–	inactive	–
O=[N+]([O-])c1ccc(Oc2ccc(C(F)(F)F)cc2[N+](=O)[O-])cc1	30.6 µM (active)	inactive	inactive	inactive	inactive	inactive	inactive	–	inactive	–
COc1ccc(/C(=C/C(=O)N2CCOCC2)c2ccc(Cl)cc2)cc1OC	inactive	inactive	inactive	inactive	inactive	inactive	inactive	–	–	–
CC(C)OC(=S)S	inactive	inactive	inactive	inactive	inactive	–	inactive	inactive	inactive	–
CC(C)OS(C)(=O)=O	inactive	inactive	inactive	inactive	inactive	inactive	inactive	inactive	–	–
C1CCC2CCCCC2C1 (configuration not stated)	inactive	inactive	inactive	inactive	inactive	inactive	inactive	–	inactive	–
CN(C)CCc1c[nH]c2cccc(O)c12	inactive	inactive	inactive	inactive	inactive	–	inactive	inactive	inactive	–
CC(Cc1ccc(C(C)(C)C)cc1)CN1C[C@@H](C)O[C@@H](C)C1 (some centres not stated)	inactive	inactive	inactive	49 µM (active)	inactive	inactive	–	–	–	–
N#CNC#N	inactive	inactive	inactive	inactive	inactive	inactive	inactive	inactive	–	–
COc1ccc(OC)c(CC(C)N)c1 (configuration not stated)	inactive	inactive	inactive	inactive	inactive	inactive	inactive	inactive	–	–

SMILES	Potency [1]	Potency [2]	Potency [3]	Potency [4]	Potency [5]	Potency [6]	Potency [7]	Potency [8]	Potency [9]	Potency [10]
O=[N+]([O-])c1cc([N+](=O)[O-])c2ccccc2c1	16.3 µM (active)	inactive	–	–	–	–	–	–	–	–
Clc1ccc(-c2ccc(Cl)c(Cl)c2Cl)c(Cl)c1Cl	inactive	inactive	inactive	–	inactive	–	20.8 µM (active)	inactive	–	–
N#CCCSCCC#N	inactive	inactive	inactive	inactive	inactive	inactive	inactive	inactive	inactive	–
Oc1ccc(C(c2ccc(O)cc2)(C(F)(F)F)C(F)(F)F)cc1	6.86 µM (active)	inactive	inactive	43.6 µM (active)	inactive	inactive	inactive and 54.9 µM (active)	–	inactive and 43.3 µM (active)	–
CCN(CC)c1c([N+](=O)[O-])cc(C(F)(F)F)c(N)c1[N+](=O)[O-]	inactive	inactive	inactive	inactive	inactive	inactive	inactive	inactive	–	–
CC(C)(C)c1cc([N+](=O)[O-])cc(C(C)(C)C)c1O	inactive	inactive	inactive	6.16 µM (active)	inactive	inactive	–	inactive	–	–
Clc1ccc(C(Cl)(Cl)Cl)c(Cl)c1	inactive	inactive	inactive	inactive	inactive	inactive	inactive	inactive	–	–
NNC(=O)c1ccccc1	15.8 µM (active)	inactive	inactive	inactive	–	inactive	inactive	inactive	inactive	inactive
COc1cc(N)c(Cl)cc1C(=O)NC1CN2CCC1CC2 (configuration not stated)	inactive	inactive	inactive	inactive	–	inactive	inactive	–	inactive	–
C[C@H]1CC[C@@H]2[C@@H](C)[C@H]3[C@H](C[C@H]4[C@@H]5CC=C6CC(O[C@@H]7O[C@H](CO)[C@H](O)[C@H](O[C@@H]8O[C@H](CO)[C@@H](O)[C@H](O)[C@H]8O)[C@H]7O[C@H]7O[C@@H](C)[C@H](O)[C@@H](O)[C@H]7O)CC[C@]6(C)[C@H]5CC[C@]34C)N2C1 (some centres not stated)	inactive	inactive	inactive	8.99 µM (active)	16 µM (active)	–	1.43 µM (active)	–	7.94 µM (active)	–
Clc1ccc(COC(Cn2ccnc2)c2ccc(Cl)cc2Cl)cc1 (configuration not stated)	inactive	15.3 µM (active)	inactive	20.4 µM (active) and 19.4 µM (active) and 29.8 µM (active)	36.3 µM (active) and 12.3 µM (active)	–	16.2 µM (active) and 17.3 µM (active) and 21.1 µM (active)	–	25.5 µM (active) and 19.3 µM (active) and 33.5 µM (active)	–
Cc1cc(C(F)(C(F)(F)F)C(F)(F)F)ccc1NC(=O)c1cccc(I)c1C(=O)NC(C)(C)CS(C)(=O)=O	inactive	inactive	inactive	inactive	inactive	–	–	inactive	inactive	–
CCCCN(CCCC)C(=S)[S-].CCCCN(CCCC)C(=S)[S-].[Zn+2]	inactive	inactive	inactive and 30.9 µM (active)	5.49 µM (active)	inactive	–	6.16 µM (active)	–	19.3 µM (active)	–
c1ccc2c(c1)OCC(C1=NCCN1)O2 (configuration not stated)	inactive	–	–	inactive	inactive	–	23.7 µM (active)	–	–	–
Oc1cc(Cl)c(Cl)c(Cl)c1	inactive	inactive	–	13.1 µM (active)	–	–	46.5 µM (active)	–	–	–
Oc1ccc(C2(c3ccc(O)cc3)CCCCC2)cc1	inactive	–	–	41.3 µM (active)	–	–	41.3 µM (active)	–	–	–
COC12CC[C@@]3(C[C@@H]1C(C)(O)C(C)(C)C)[C@H]1Cc4ccc(O)c5c4[C@@]3(CCN1CC1CC1)[C@H]2O5 (some centres not stated)	inactive	60.7 µM (active)	–	inactive	–	–	48.2 µM (active)	–	–	–
CC(=O)[O-].[Tl+]	inactive	inactive	–	inactive	inactive	–	inactive	–	–	–
N#C/C=C/C#N	inactive	inactive	–	–	inactive	–	–	–	inactive	–
CCCOCC(=Nc1ccc(Cl)cc1C(F)(F)F)n1ccnc1	inactive	54.4 µM (active)	–	11 µM (active)	12.3 µM (active)	–	13.8 µM (active)	–	–	–
CSCCCN=C=S	inactive	inactive	–	–	43.6 µM (active)	–	–	–	–	–
COC(=O)N(C(=O)N1CO[C@@]2(C(=O)OC)Cc3cc(Cl)ccc3C2=N1)c1ccc(OC(F)(F)F)cc1	inactive	inactive	–	–	inactive	–	inactive	–	inactive	–
CC(C)(O)c1cnn2c(-c3ccc(F)c(-c4c(F)cccc4C#N)c3)cnc2n1	inactive	inactive	–	inactive	inactive	–	–	–	–	–
CCOCn1c(-c2ccc(Cl)cc2)c(C#N)c(Br)c1C(F)(F)F	inactive	–	–	1.95 µM (active)	–	–	19.5 µM (active)	–	–	–
N#CC(Cl)Cl	inactive	inactive	–	–	inactive	–	inactive	–	inactive	–
